Results published in PubChem BioAssay (EPA / NIEHS).
Active and inactive are the calls of the source. How the source made its calls: active means hit-call score of the fitted dose curve at least 0.9, where 1 is the maximum; inactive means score below 0.9.

What was measured:
[1] = ATG_CRE_CIS: Attagene CIS-FACTORIAL HepG2 Assay for human cAMP Responsive Element (CRE) binding protein 3 (AID 2282926); details: HepG2 CRE cis-reporter, Attagene multiplexed mRNA; actives raise or lower the signal
Summary of the method: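 Transfected HepG2 were treated for 24 hours, then RNA was extracted and reporter cDNA amplified with sequence-specific primers. Labelled fragments were separated by capillary electrophoresis, and the CRE signal was fitted bidirectionally with DMSO as baseline.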

[2] = ATG_DR4_LXR_CIS: Attagene CIS-FACTORIAL HepG2 Assay for human Liver X Receptor (LXR), DR4 submotif (AID 2282929); details: HepG2 Attagene DR4 cis-reporter, mRNA transcription; actives raise or lower the signal
Summary of the method: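 DR4 cis-reporter in HepG2, 24 h exposure. Detection: RT-PCR, 6-FAM labelling, CE fragment analysis. Endpoint fitted bidirectionally, DMSO = baseline.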

[3] = ATG_AP_1_CIS: Attagene CIS-FACTORIAL HepG2 Assay for human Activator Protein 1 (AP-1) (AID 2282931); details: HepG2 Attagene cis-factorial AP-1 reporter mRNA; actives raise or lower the signal
Summary of the method: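 Cis-regulated reporter units transiently expressed in HepG2 report endogenous transcription-factor activity. Signal: reporter mRNA at 24 h, via RT-PCR and fluorescent capillary electrophoresis. Endpoint derived by bidirectional fitting, DMSO as negative control.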

[4] = ATG_AP_2_CIS: Attagene CIS-FACTORIAL HepG2 Assay for human Activator Protein 2 (AP-2) (AID 2282932); details: HepG2 AP-2 cis-reporter, Attagene transcription factor profiling; actives raise or lower the signal
Summary of the method: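 Multiplexed mRNA reporter assay in HepG2: cis-regulated units report endogenous factor activity after 24 h treatment. Fluorescence from capillary electrophoresis of RT-PCR products gives the signal, with DMSO as baseline.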

[5] = molecular target: Transcription factor E2F1 (Homo sapiens) (UniProt Q01094); assay: ATG_E2F_CIS: Attagene CIS-FACTORIAL HepG2 Assay for human E2F Transcription Factor 1 (AID 2282935); details: HepG2 Attagene cis-reporter, E2F reporter RNA transcripts; actives raise or lower the signal
Transcription factor E2F1 (Homo sapiens), sequence (Q01094 whole entry, looked up): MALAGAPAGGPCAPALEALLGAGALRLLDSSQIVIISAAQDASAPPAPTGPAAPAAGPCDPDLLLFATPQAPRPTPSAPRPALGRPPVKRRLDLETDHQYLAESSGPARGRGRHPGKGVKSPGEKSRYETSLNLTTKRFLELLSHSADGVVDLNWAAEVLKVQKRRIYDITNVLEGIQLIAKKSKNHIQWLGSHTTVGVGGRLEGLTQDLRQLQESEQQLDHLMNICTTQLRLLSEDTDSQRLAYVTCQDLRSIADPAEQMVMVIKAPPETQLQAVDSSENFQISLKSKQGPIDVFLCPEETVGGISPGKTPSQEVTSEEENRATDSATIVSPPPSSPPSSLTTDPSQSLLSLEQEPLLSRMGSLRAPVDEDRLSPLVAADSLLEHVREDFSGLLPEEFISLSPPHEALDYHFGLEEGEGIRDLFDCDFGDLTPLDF
Summary of the method: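 Measures reporter transcript levels via RT-PCR with capillary electrophoresis detection in HepG2 cells harboring cis-regulated reporter units; 24 h post-dose; bidirectional curve fitting with DMSO as baseline.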

[6] = ATG_M_61_CIS: Attagene CIS-FACTORIAL HepG2 Assay for M61 Transcription Factor (Internal Marker) (AID 2282937); details: HepG2 Attagene CIS-FACTORIAL M61 internal marker reporter; actives raise or lower the signal
Summary of the method: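 Background-control endpoint: HepG2 cells with cis-regulated reporter constructs, 24 h exposure, reporter mRNA detected via fluorescent primer extension and capillary electrophoresis; values from bidirectional fitting with DMSO baseline.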

[7] = ATG_EGR_CIS: Attagene CIS-FACTORIAL HepG2 Assay for human Early Growth Response 1 (EGR1) (AID 2282938); details: HepG2 Attagene CIS-FACTORIAL EGR reporter mRNA; actives raise or lower the signal
Summary of the method: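 Endpoint derived by bidirectional fitting versus DMSO vehicle. Method: cis-promoter reporter units transfected into HepG2, 24 h dosing, RNA isolation, RT-PCR with 6-FAM primer extension and HpaI digestion, then capillary electrophoresis fluorescence detection.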

[8] = ATG_M_19_CIS: Attagene CIS-FACTORIAL HepG2 Assay for M19 Transcription Factor (Internal Marker) (AID 2282939); details: HepG2 Attagene CIS-FACTORIAL M19 internal marker reporter; actives raise or lower the signal
Summary of the method: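 HepG2 cells transiently transfected with cis-regulated multiplexed reporter units, dosed 24 h. Reporter mRNA quantified by RT-PCR and capillary electrophoresis; internal background marker fitted bidirectionally versus DMSO.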

[9] = ATG_Ets_CIS: Attagene CIS-FACTORIAL HepG2 Assay for human Erythroblast Transformation Specific (ETS) (AID 2282941); details: HepG2 ETS cis-reporter transcription, actives raise or lower the signal
Summary of the method: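 HepG2 cells transfected with multiple cis-regulated reporter units measuring endogenous ETS-driven transcription, 24 h after dosing. Reporter mRNA quantified by RT-PCR with capillary electrophoresis; bidirectional fit relative to DMSO.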

[10] = molecular target: Hepatocyte nuclear factor 3-beta (Homo sapiens) (UniProt Q9Y261); assay: ATG_FoxA2_CIS: Attagene CIS-FACTORIAL HepG2 Assay for human Forkhead box A2 (FOXA2) (AID 2282942); details: HepG2 cis-reporter transcription factor activity, 24 h; actives raise or lower the signal
Hepatocyte nuclear factor 3-beta (Homo sapiens), sequence (Q9Y261 whole entry, looked up): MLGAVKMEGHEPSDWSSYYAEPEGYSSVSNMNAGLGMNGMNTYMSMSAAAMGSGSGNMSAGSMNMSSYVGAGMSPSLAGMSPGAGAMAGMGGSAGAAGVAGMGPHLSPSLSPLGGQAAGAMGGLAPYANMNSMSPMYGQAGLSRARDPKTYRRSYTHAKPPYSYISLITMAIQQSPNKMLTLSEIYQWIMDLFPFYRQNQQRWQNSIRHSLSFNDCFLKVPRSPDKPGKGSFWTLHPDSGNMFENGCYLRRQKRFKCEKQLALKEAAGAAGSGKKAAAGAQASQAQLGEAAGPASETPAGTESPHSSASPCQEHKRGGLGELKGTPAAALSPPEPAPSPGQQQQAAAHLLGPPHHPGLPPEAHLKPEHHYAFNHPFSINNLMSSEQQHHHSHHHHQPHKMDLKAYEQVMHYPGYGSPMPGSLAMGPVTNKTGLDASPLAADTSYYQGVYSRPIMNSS
Summary of the method: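 Measured: reporter mRNA induction or loss in HepG2 transiently carrying multiple cis-regulated reporter units, 24 h after dosing. Quantified by RT-PCR plus capillary electrophoresis, normalised to DMSO.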

[11] = ATG_GATA_CIS: Attagene CIS-FACTORIAL HepG2 Assay for human GATA Binding Protein (AID 2282944); details: HepG2 GATA cis-element reporter, Attagene multiplex mRNA; actives raise or lower the signal
Summary of the method: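 HepG2 cells transiently transfected with multiplexed cis-element reporter units measure endogenous GATA activity; after 24 h compound exposure, reporter mRNA quantified by RT-PCR and capillary electrophoresis. Changes fitted in both directions vs DMSO.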

[12] = ATG_GLI_CIS: Attagene CIS-FACTORIAL HepG2 Assay for human Zinc Finger Protein GLI1 (AID 2282945); details: HepG2, Attagene cis-factorial reporter mRNA, GLI element; actives raise or lower the signal
Summary of the method: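 Transiently transfected HepG2 cells report endogenous transcription factor activity via cis-element-driven reporter units. After 24 h compound exposure, reporter mRNA was measured by RT-PCR with capillary electrophoresis; bidirectional fitting against DMSO baseline.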

[13] = ATG_ISRE_CIS: Attagene CIS-FACTORIAL HepG2 Assay for human Interferon Regulatory Factor 1 (IRF1) binding to an Interferon-Stimulated Response Element (ISRE) (AID 2282948); details: HepG2 ISRE cis-reporter (Attagene), mRNA transcription readout; actives raise or lower the signal
Summary of the method: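 Transiently transfected HepG2 cells carrying cis-element reporter units, dosed 24 hours. Reporter mRNA quantified by RT-PCR, fluorescent primer extension, HpaI digestion and capillary electrophoresis. Bidirectional fitting relative to DMSO.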

[14] = ATG_M_32_CIS: Attagene CIS-FACTORIAL HepG2 Assay for M32 Transcription Factor (Internal Marker) (AID 2282949); details: HepG2 Attagene cis-factorial M32 reporter, mRNA; actives raise or lower the signal;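 further: background control marker of the multiplexed CIS panel rather than a real target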
Summary of the method: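 Internal background marker read-out: RT-PCR/capillary electrophoresis fluorescence of reporter transcripts from transiently transfected HepG2 cells after 24 h chemical exposure. Activity fitted bidirectionally relative to DMSO negative control.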

[15] = ATG_M_06_CIS: Attagene CIS-FACTORIAL HepG2 Assay for M06 Transcription Factor (Internal Marker) (AID 2282950); details: HepG2 Attagene CIS-FACTORIAL M06 internal marker reporter; actives raise or lower the signal
Summary of the method: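 Internal background marker within multiplexed cis-reporter HepG2 system. Cells transiently transfected, dosed 24 h; reporter mRNA measured by RT-PCR, HpaI digestion and capillary electrophoresis. Bidirectional fit relative to DMSO.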

[16] = ATG_MRE_CIS: Attagene CIS-FACTORIAL HepG2 Assay for human Metal Responsive Element (MRE) (AID 2282954); details: HepG2 MRE cis-reporter transcription, Attagene multiplex; actives raise or lower the signal
Summary of the method: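 Fluorescent reporter fragments separated by capillary electrophoresis give mRNA induction for the MRE unit after 24 h treatment of transfected HepG2 cells. Endogenous transcription-factor activity is read; DMSO serves as negative control and baseline.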

[17] = molecular target: Paired box protein Pax-6 (Homo sapiens) (UniProt P26367); assay: ATG_Pax6_CIS: Attagene CIS-FACTORIAL HepG2 Assay for human Paired Box 6 (PAX6) (AID 2282956); details: HepG2 CIS-FACTORIAL PAX6 reporter transcription, RNA readout; actives raise or lower the signal
Paired box protein Pax-6 (Homo sapiens), sequence (P26367 whole entry, looked up): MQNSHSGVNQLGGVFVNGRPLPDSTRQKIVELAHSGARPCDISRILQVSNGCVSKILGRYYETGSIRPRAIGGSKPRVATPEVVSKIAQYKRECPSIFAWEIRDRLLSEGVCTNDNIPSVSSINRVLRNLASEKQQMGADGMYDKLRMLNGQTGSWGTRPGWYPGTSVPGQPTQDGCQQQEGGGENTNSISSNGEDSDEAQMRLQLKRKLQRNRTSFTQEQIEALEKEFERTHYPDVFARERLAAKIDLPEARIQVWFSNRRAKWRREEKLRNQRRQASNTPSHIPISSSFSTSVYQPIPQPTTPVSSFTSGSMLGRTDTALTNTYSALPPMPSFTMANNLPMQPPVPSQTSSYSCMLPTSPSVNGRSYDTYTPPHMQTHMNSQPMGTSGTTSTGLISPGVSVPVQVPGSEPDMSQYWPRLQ
Summary of the method: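 HepG2 cells transiently transfected with cis-promoter-driven multiplexed reporter units sensing endogenous transcription factor activity; 24 h chemical exposure. Reporter mRNA quantified by RT-PCR, 6-FAM labelling, HpaI digestion and capillary electrophoresis; bidirectional fit versus DMSO baseline.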

[18] = ATG_PXRE_CIS: Attagene CIS-FACTORIAL HepG2 Assay for human Pregnane X Receptor Element (PXRE) (AID 2282957); details: HepG2 Attagene CIS-FACTORIAL PXRE reporter, mRNA; actives raise or lower the signal
Summary of the method: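 Multiplexed cis-reporter assay in transiently transfected human HepG2 cells; 24 h chemical exposure. Reporter transcripts quantified by RT-PCR with fluorescent labeling and capillary electrophoresis.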

[19] = molecular target: Transcription factor Sp1 (Homo sapiens) (UniProt P08047); assay: ATG_Sp1_CIS: Attagene CIS-FACTORIAL HepG2 Assay for human Specificity Protein 1 (Sp1) (AID 2282961); details: HepG2 Sp1 cis-reporter transcription, actives raise or lower the signal
Transcription factor Sp1 (Homo sapiens), sequence (P08047 whole entry, looked up, the tested form may be a part): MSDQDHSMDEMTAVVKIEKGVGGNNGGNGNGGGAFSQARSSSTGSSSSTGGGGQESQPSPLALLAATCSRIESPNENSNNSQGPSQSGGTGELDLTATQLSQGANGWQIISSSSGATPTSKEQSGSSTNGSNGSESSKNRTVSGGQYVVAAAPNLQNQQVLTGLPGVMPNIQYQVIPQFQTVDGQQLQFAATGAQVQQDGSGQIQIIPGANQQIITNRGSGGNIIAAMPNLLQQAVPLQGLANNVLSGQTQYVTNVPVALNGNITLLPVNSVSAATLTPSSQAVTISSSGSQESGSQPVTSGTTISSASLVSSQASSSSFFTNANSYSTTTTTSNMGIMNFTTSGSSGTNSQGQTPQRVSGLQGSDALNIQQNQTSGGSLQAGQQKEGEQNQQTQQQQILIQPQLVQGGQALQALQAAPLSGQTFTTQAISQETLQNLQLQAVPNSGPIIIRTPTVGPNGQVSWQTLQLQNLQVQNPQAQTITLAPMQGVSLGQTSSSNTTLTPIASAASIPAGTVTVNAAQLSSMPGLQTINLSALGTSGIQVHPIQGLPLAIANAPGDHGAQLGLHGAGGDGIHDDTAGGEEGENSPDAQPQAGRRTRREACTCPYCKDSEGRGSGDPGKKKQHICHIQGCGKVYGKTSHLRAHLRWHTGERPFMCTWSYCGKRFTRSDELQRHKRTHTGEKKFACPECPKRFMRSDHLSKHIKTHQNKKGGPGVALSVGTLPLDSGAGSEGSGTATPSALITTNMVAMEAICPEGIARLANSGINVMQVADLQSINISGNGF
Summary of the method: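 Endpoint reflects endogenous Sp1 transcriptional activity, not an exogenous fusion protein: HepG2 cells with transfected cis-regulated reporters, 24 h dosing, RT-PCR/capillary electrophoresis mRNA read-out, DMSO-normalised bidirectional fit.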

[20] = molecular target: Signal transducer and activator of transcription 3 (Homo sapiens) (UniProt P40763); assay: ATG_STAT3_CIS: Attagene CIS-FACTORIAL HepG2 Assay for human Signal Transducer and Activator of Transcription 3 (STAT3) (AID 2282963); details: HepG2, Attagene cis-factorial STAT3 reporter transcription; actives raise or lower the signal
Signal transducer and activator of transcription 3 (Homo sapiens), sequence (P40763 whole entry, looked up): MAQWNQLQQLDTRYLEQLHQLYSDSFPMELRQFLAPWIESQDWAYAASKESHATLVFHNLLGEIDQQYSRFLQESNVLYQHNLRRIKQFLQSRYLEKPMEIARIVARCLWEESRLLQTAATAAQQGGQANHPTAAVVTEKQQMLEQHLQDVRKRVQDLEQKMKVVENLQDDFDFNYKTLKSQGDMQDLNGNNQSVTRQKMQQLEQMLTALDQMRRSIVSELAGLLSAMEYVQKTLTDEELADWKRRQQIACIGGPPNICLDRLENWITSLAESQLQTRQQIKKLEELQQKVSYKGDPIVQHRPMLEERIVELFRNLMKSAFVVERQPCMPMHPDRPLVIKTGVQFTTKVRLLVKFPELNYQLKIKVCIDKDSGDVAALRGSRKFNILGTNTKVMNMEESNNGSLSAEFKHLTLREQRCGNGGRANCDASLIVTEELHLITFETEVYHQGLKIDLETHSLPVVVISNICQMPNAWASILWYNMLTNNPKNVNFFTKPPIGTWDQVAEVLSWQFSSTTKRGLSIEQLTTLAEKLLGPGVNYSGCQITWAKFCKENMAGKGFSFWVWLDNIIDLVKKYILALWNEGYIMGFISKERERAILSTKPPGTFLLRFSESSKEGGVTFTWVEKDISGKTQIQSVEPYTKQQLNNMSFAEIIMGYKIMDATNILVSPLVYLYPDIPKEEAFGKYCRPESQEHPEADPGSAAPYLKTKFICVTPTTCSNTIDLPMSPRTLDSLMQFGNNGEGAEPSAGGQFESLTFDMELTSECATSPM
Summary of the method: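 Values derive from bidirectional fits relative to DMSO of reporter mRNA levels, measured by RT-PCR with capillary electrophoresis, in HepG2 cells carrying transiently transfected cis-regulated reporter units and exposed 24 h.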

Measured: AC50

O=C1Nc2ccc(Cl)cc2C(c2ccccc2)=NC1O (stereo not given)
inactive: all assays above

N#Cc1cc(I)c(O)c(I)c1
active: [3] 100 µM | [19] 100 µM
inactive: all other assays above

C=CC(=O)OC
inactive: all assays above

Cc1ccc(OP(=O)(Oc2ccc(C)cc2)Oc2ccc(C)cc2)cc1 (tested in a mixture with another compound)
active: [2] 9.36 µM | [13] 100 µM | [18] 0.519 µM
inactive: all other assays above

COc1cc(OC)nc(Oc2cccc(Oc3nc(OC)cc(OC)n3)c2C(=O)O)n1
active: [18] 56 µM
inactive: all other assays above

Nc1ccc([N+](=O)[O-])cc1N
inactive: all assays above

BrCBr
inactive: all assays above
